Article PMC4336329 (PLoS ONE, 2015)
The campaign covered roughly 310,000 compounds. About 14,000 (4.5%) showed an effect of 50% or more. Effects have a minus sign here. Shown is part of a subset that was picked to be rich in strong results.

Biological target: human ether-à-go-go-related gene (hERG) potassium channel (human, UniProt Q12809)
Experiment: primary screen, population patch clamp on CHO cells stably expressing hERG; higher = less effect of the substance
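Note: peak tail current of the secondary pulse compared with the same well before compound.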

Chain of human ether-à-go-go-related gene (hERG) potassium channel (Q12809 whole entry, looked up): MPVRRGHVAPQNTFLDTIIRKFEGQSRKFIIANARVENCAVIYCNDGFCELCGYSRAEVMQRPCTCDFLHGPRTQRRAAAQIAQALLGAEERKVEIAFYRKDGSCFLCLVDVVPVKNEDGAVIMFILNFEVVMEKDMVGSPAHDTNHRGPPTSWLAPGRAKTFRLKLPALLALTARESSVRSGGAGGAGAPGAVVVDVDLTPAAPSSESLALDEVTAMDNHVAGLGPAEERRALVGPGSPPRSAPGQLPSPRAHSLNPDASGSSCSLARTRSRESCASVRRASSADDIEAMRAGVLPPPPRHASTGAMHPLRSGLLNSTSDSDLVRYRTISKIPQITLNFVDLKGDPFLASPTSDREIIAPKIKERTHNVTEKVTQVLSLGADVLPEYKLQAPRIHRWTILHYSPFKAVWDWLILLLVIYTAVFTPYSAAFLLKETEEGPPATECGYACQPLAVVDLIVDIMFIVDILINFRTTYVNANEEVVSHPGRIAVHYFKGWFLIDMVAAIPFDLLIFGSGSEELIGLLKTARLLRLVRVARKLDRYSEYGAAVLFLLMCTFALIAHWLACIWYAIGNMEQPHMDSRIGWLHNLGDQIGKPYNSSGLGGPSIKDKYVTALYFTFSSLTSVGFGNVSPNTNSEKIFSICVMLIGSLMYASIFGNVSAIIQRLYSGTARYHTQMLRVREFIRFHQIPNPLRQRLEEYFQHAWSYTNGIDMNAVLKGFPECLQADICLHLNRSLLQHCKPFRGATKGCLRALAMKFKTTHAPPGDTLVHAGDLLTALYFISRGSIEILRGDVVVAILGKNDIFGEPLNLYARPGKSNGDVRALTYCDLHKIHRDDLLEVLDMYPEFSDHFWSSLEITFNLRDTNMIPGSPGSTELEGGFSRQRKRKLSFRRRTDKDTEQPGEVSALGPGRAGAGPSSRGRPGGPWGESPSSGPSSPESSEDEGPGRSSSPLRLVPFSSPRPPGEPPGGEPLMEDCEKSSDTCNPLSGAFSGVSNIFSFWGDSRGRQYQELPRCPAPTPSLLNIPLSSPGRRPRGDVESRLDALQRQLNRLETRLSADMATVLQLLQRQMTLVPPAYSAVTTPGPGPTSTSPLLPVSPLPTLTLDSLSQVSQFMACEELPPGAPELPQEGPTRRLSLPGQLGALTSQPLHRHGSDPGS

Row | SMILES | hERG current change (%, negative = inhibition) at 10uM
1 | CC(C)(C)C(=O)Nc1sc2c(c1C#N)CCN(Cc1ccccc1)C2.Cl | 1.78%
2 | C/C(=C/c1ccccc1)C(=O)N1CC(C)OC(C)C1 (stereo not shown) | 11.7%
3 | Cc1ccc(OCCCCNC2CCCCC2)c(C)c1.O=C(O)C(=O)O | -42.8%
4 | COc1cc2c(cc1OC)CN(C(=O)/C=C/c1cccc([N+](=O)[O-])c1)CC2 | -31.2%
5 | O=C(CSc1ccc(-c2ccco2)nn1)Nc1cccc(F)c1 | -55.2%
6 | OCCN1CCN(c2nc(-c3ccccc3)c3cc(Br)ccc3n2)CC1 | -47.7%
7 | OCCC1CN(Cc2cccn2-c2cccnc2)CCN1Cc1ccccc1 (stereo not shown) | -42.4%
8 | CCn1c(SCCC(=O)O)nnc1-c1cccnc1 | 4.65%
9 | COc1cc(Br)c(-c2sc(Nc3ccccc3)n[n+]2-c2ccc(F)cc2)cc1OC.[Cl-] | -37.1%
10 | CN(C)c1nc(Oc2ccc(=O)n(-c3ccccc3)n2)nc(N2CCOCC2)n1 | 9.19%
11 | COc1ccc(C(=O)COC(=O)CNC(=O)C2CCCCC2)c(OC)c1 | -11%
12 | CC(=O)Nc1c(O)n(C)c2ccccc12 | 13.6%
13 | CCCn1c(=N)c(C(=O)NC2CCCC2)cc2c(=O)n3cccc(C)c3nc21 | -77.4%
14 | Clc1cccc(CN2CCC(Cc3ccccc3)CC2)c1 | -27.9%
15 | COCCCn1c(SCC(=O)Nc2ccccc2)nnc1-c1ccncc1 | -6.82%
16 | COc1ccc(Cc2nnc(SCC(=O)NCc3ccco3)o2)cc1 | 8.75%
17 | CCOC(=O)N1CCC(Nc2c(NCCCN(CC)Cc3ccccc3)c(=O)c2=O)CC1 | 6.06%
18 | Cc1ccc(CN2CCN(Cc3cccc4c3OCO4)CC2CCO)cc1 (stereo not shown) | -51.2%
19 | NC(=O)C1CCCN(CC(=O)Nc2ccccc2C(=O)NC2CC2)C1 (stereo not shown) | -10.7%
20 | Cc1nc2ccccc2nc1N1CCOCC1 | 5.42%
21 | Cn1nc(C(=O)Nc2ccccc2N2CCOCC2)ccc1=O | -24.4%
22 | O=C(Nc1ccccc1N1CCCC1)c1ccc(N2CCCC2=O)cc1 | -22.1%
23 | O=C(O)CC1c2ccccc2CCN1S(=O)(=O)c1ccc(F)cc1 (stereo not shown) | 8.32%
24 | CO/N=C/C(C#N)=C/c1cc(C(=O)c2ccccc2)cn1C | 18.4%
25 | COc1ccccc1Nc1nc(N)nc(CN2CCOCC2)n1 | 10.1%
26 | CC(C)c1ccc(S(=O)(=O)c2cn(Cc3ccc(F)cc3)c3cc4c(cc3c2=O)OCO4)cc1 | -1%
27 | Cc1ccc(OCC(=O)Oc2c(C)cccc2C)cc1 | 16.8%
28 | COc1cccc(CN(C)C(=O)CSCC(=O)Nc2cc(C)on2)c1OC | 11.6%

Row | SMILES | hERG current change (%, negative = inhibition) at 10uM
29 | COc1ccc(OC)c(-c2csc(NC(=O)C3c4ccccc4Oc4ccccc43)n2)c1 | -5.7%
30 | Cc1cc(C)c2nc(N(CCN(C)C)C(=O)/C=C/c3cccs3)sc2c1.Cl | 17.9%
31 | Cc1nn(C(=O)c2cccnc2)c(C)c1C | 0.855%
32 | CCCN(CCC)CCCNC(=O)CN1C(=O)CSc2ccc(S(=O)(=O)N3CCOCC3)cc21 | 20.2%
33 | COc1ccc(C(=O)Nc2ccccn2)cc1S(=O)(=O)N1CCOCC1 | -8.04%
34 | O=C(NCc1cccnc1)c1cc(Sc2cccc(Cl)c2)nc2ccccc12 | -15.4%
35 | CCCn1c(=O)c(C(=O)NCc2ccccc2)c(O)c2ccccc21 | 7.64%
36 | CCCCOCCCNC(=O)N[C@@H](CCSC)C(=O)OC | 16.3%
37 | COC(CNc1ccc([N+](=O)[O-])c(NCC(OC)OC)c1C#N)OC | 5.62%
38 | CCC1(CC)NC(=O)N(CC(=O)OCC(=O)c2ccccc2OC)C1=O | 0.647%
39 | Cl.Fc1ccc(C(OCCN2CCN(CCCc3ccccc3)CC2)c2ccc(F)cc2)cc1 | -77.4%
40 | O=C(c1cc([N+](=O)[O-])ccc1N1CCOCC1)N1CCN(c2ccc([N+](=O)[O-])cc2)CC1 | -79.8%
41 | COC(=O)C1=C(C)NC(C)=C(C(=O)O[C@@H]2CCCN(Cc3ccccc3)C2)[C@@H]1c1cccc([N+](=O)[O-])c1.Cl | 9.68%
42 | Cl.OC(CN1CCCCC1)CN(c1ccccc1)c1ccccc1 (stereo not shown) | -63.2%
43 | O=C(c1cc(-c2cccc(Cl)c2)nc2ccccc12)N1CCCC1 | -40.2%
44 | Cc1ccc(S(=O)(=O)C2(C(=O)Nc3cccc(F)c3)CC2)cc1 | 0.141%
45 | CCOc1cc(/C=C/C(=O)c2ccc(OC)c(CN3CCOCC3)c2)cc(Br)c1O | -32.5%
46 | CCN(CC)CCN(C(=O)c1ccc2ncsc2c1)c1nc2cc3c(cc2s1)OCO3.Cl | -61.8%
47 | COc1cc(CNCc2ccc(OC)cc2OC)cc(OC)c1.O=C(O)C(=O)O | -29.5%
48 | Cc1ccc(S(=O)(=O)N2CCN(C3CCN(Cc4ccccc4)CC3)CC2)cc1.O=C(O)C(=O)O | -76.6%
49 | Cc1[nH][nH]c(=O)c1C(c1cc([N+](=O)[O-])ccc1O)c1c(C)[nH][nH]c1=O | -62.5%
50 | CCO[C@H]1OC(C(=O)NCc2ccccc2)=C[C@@H](C2CCCCC2)[C@@H]1CCCO | -19.8%
51 | O=C(c1ccc(Cl)cc1)N1CCC(O)(CSc2ccccc2)CC1 | -38.1%
52 | COc1ccccc1NS(=O)(=O)c1cc(-c2cc(C)no2)ccc1OC | -5.52%
53 | CNc1ccccc1C(C)(C)c1cc(C)[nH]n1 | 22.6%
54 | CCOc1ccccc1Nc1ccnc2cc(Cl)ccc12 | -57.2%
55 | CCCCn1c(N)c(N(Cc2ccccc2OC)C(=O)c2cc(=O)[nH]c3ccccc23)c(=O)[nH]c1=O | 17.1%
